Data as given in PubChem BioAssay.
Active and inactive are the calls of the source. Unless noted, the rule behind the calls is not given here.

Experiments:
[1] = system: Wnt5a (protein binding on small-molecule microarray); assay: small molecules binding Wnt5a protein – biophysical, small-molecule microarray, 635/667 nm fluorescence, primary screen (AID 1142); conditions: 635 nm fluorescence, higher = more signal;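 note: fluorescence read at 667 nm with signal to noise per printed feature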
[2] = ATP-based viability of Huh7 replicon cells – cell-based, CellTiter-Glo luminescence, basal, 48 h, cytotoxicity control for HCV replication inhibitor project, primary screen (AID 1143); conditions: higher = more signal, called active from +8 up or from −8 down;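 note: Huh7 hepatoma cells carrying a hepatitis C replication reporter with no stimulus; test concentration not given here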
[3] = Pseudomonas biofilm growth suppression – PAO1 strain, BacTiter-Glo luminescence, LB-PBS, primary screen (AID 1144); conditions: P. aeruginosa PAO1 biofilm, 12 h, higher = more signal
[4] = basal CRE-LacZ reporter activity in PC12 – cell-based, unstimulated, primary screen (AID 1145); conditions: no forskolin, luminescence, 4.5 h, higher = more signal, called active from +8 up or from −8 down
[5] = forskolin-driven CRE-LacZ activity in PC12 – cell-based, CRE-LacZ reporter, forskolin-stimulated, primary screen (AID 1146); conditions: luminescence, 4.5 h, higher = more signal, called active from +8 up or from −8 down;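 note: PC12 cells with 6xCRE LacZ reporter stimulated by forskolin 10 µM; beta-galactosidase reporter signal reflecting CREB driven transcription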
[6] = molecular target: Streptavidin (Streptomyces avidinii) (UniProt P22629); assay: compounds binding control protein streptavidin – biophysical, small-molecule microarray, 635/667 nm fluorescence, artefact control for SMM compound annotation, primary screen (AID 1147); conditions: higher = more signal;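 note: signal reflects streptavidin binding to arrayed compounds as a control protein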
Streptavidin (Streptomyces avidinii), sequence (P22629 whole entry, looked up): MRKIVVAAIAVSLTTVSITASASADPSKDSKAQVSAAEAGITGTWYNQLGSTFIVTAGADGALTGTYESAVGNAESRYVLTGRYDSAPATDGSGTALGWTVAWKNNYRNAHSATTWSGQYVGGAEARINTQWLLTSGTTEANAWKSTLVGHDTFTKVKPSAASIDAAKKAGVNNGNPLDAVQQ

[7] = probe aInhba binding on compound microarray – biochemical, small-molecule microarray, 635/667 nm fluorescence, primary screen (AID 1148); conditions: higher = more signal;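 note: score merges 667nm spot fluorescence with signal-to-noise for antibody binding to printed compounds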
Torsin-1A (Homo sapiens) [8] = molecular target: Torsin-1A (Homo sapiens) (UniProt O14656); assay: TOR1A wild-type binding on microarray – cell lysate, small-molecule microarray, lysate, 635/667 nm, primary screen (AID 1149); conditions: COS7 hTOR1A-WT lysate, 635 nm fluorescence, higher = more signal
Torsin-1A (Homo sapiens), sequence (O14656 whole entry, looked up): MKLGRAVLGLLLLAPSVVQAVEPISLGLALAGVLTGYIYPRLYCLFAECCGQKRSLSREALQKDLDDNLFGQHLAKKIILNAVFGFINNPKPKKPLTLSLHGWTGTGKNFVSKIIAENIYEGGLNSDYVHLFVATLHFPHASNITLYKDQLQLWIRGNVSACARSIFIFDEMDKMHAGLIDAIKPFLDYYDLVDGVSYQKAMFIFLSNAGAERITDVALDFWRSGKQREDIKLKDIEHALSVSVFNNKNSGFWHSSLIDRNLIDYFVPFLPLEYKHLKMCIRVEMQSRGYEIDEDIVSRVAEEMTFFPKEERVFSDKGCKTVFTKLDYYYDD

Torsin-1A (Homo sapiens) [9] = molecular target: Torsin-1A (Homo sapiens) (UniProt O14656); assay: torsin A mutant lysate binding on microarrays – cell lysate, small-molecule microarray, COS7 lysate, 635/667 nm fluorescence, primary screen (AID 1150); conditions: COS7 hTOR1A mutant lysate, 635 nm fluorescence, higher = more signal;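 note: score pools 667 nm emission and signal to noise measuring lysate protein binding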
[10] = system: Sonic hedgehog protein (Shh); assay: Sonic hedgehog microarray binding compounds – biochemical, small-molecule microarray, 635/667 nm fluorescence, primary screen (AID 1151); conditions: 635 nm fluorescence, higher = more signal;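 note: Shh protein binding to compounds spotted on small-molecule microarray slides; score combines spot fluorescence intensity with signal-to-noise across triplicate slides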
[11] = optical density shifts of acrAB sulA E. coli – strain DRC41, OD650, 48 h, E. coli filamentation inducer project, primary screen (AID 1152); conditions: higher = more signal, called active from +8 up or from −8 down;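 note: E. coli MC1000 strain DRC41 lacking acrAB efflux pump and sulA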
[12] = probe aLefty1 binding on compound microarray – biochemical, small-molecule microarray, 635/667 nm fluorescence, primary screen (AID 1153); conditions: higher = more signal;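 note: score merges spot fluorescence with signal-to-noise ratio from the scanned slide images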
[13] = plasmodial surface anion channel blockers, osmotic lysis – cell-based, P. falciparum Indochina, OD700, 1 h, primary screen (AID 1154); conditions: P. falciparum Indochina infected RBC osmotic lysis, higher = more signal, called active from +8 up or from −8 down
[14] = plasmodial surface anion channel blockers, osmotic lysis – cell-based, P. falciparum Indochina, OD700, 2 h, primary screen (AID 1155);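 note: lysis reports solute entry through the parasite surface anion channel PSAC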; conditions: P. falciparum Indochina infected erythrocytes, higher = more signal, called active from +8 up or from −8 down
[15] = changes in parasitized red cell lysis, either direction – P. falciparum Indochina, OD700, 3 h, PSAC antagonist project, primary screen (AID 1156); conditions: P. falciparum-infected erythrocytes, osmotic lysis, higher = more signal, called active from +8 up or from −8 down
[16] = plasmodial surface anion channel blockers, osmotic lysis – cell-based, P. falciparum Indochina, OD700, 18 h, primary screen (AID 1157); conditions: P. falciparum Indochina infected erythrocytes, osmotic lysis OD700, 18 h; higher = more signal, called active from +8 up or from −8 down
[17] = S6 kinase pathway phospho-S6 level changes – cell-based, A549, cytoblot, luminescence, serum-stimulated, primary screen (AID 1158); conditions: 5 h, higher = more signal;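 note: serum-stimulated A549 lung adenocarcinoma cells; signal is phosphorylated S6 detected by cytoblot immunostaining with HRP secondary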
[18] = molecular target: NADPH oxidase 2 (Homo sapiens) (UniProt P04839); assay: compounds shifting NOX2 Amplex Red fluorescence – cell-based, HEK293-NOX2, PMA-stimulated, NOX inhibitor project, primary screen (AID 1159); conditions: 45 min, higher = more signal, called active from +8 up or from −8 down; note: test concentration not given here
NADPH oxidase 2 (Homo sapiens), sequence (P04839 whole entry, looked up): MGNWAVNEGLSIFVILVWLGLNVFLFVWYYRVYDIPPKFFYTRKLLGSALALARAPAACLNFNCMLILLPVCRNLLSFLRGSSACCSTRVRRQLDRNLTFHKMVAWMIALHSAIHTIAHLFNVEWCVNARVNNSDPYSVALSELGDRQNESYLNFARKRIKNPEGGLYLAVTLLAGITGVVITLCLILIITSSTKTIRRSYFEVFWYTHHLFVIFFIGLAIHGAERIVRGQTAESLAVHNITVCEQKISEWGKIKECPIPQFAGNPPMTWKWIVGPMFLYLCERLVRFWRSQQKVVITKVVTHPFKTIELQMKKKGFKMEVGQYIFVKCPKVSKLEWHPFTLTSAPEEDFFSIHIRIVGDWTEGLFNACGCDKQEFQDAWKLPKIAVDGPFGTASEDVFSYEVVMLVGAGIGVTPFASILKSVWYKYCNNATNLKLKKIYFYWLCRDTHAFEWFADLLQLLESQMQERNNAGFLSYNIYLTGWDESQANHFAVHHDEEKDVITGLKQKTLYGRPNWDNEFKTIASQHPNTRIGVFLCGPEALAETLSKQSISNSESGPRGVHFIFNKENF

[19] = molecular target: NADPH oxidase 4 (Homo sapiens) (UniProt Q9NPH5); assay: compounds shifting NOX4 Amplex Red fluorescence – cell-based, HEK293-NOX4, tetracycline-induced, NOX inhibitor project, primary screen (AID 1160); conditions: HEK293-NOX4, Amplex Red H2O2 fluorescence, 45 min; higher = more signal, called active from +8 up or from −8 down
NADPH oxidase 4 (Homo sapiens), sequence (Q9NPH5 whole entry, looked up): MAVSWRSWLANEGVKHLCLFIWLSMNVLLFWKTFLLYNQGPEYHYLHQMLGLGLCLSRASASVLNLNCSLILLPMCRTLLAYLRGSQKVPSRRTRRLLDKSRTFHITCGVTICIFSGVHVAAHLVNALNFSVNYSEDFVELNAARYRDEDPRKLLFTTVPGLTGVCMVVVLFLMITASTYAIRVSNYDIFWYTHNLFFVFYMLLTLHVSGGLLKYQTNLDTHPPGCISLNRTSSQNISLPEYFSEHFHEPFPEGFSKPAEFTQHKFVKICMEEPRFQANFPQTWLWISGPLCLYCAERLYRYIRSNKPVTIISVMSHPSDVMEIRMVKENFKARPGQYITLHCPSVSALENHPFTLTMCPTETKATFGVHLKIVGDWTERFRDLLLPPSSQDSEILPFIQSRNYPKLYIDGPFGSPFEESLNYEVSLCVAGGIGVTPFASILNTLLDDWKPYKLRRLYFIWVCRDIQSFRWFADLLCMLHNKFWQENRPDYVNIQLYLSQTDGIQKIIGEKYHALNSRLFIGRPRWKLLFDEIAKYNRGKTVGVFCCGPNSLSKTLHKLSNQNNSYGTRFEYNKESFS

[20] = molecular target: NADPH oxidase 5 (Homo sapiens) (UniProt Q96PH1); assay: compounds shifting NOX5 Amplex Red fluorescence – cell-based, HEK293-NOX5, NOX inhibitor project, primary screen (AID 1161); conditions: HEK293-NOX5, ionomycin, 45 min, higher = more signal
NADPH oxidase 5 (Homo sapiens), sequence (Q96PH1 whole entry, looked up): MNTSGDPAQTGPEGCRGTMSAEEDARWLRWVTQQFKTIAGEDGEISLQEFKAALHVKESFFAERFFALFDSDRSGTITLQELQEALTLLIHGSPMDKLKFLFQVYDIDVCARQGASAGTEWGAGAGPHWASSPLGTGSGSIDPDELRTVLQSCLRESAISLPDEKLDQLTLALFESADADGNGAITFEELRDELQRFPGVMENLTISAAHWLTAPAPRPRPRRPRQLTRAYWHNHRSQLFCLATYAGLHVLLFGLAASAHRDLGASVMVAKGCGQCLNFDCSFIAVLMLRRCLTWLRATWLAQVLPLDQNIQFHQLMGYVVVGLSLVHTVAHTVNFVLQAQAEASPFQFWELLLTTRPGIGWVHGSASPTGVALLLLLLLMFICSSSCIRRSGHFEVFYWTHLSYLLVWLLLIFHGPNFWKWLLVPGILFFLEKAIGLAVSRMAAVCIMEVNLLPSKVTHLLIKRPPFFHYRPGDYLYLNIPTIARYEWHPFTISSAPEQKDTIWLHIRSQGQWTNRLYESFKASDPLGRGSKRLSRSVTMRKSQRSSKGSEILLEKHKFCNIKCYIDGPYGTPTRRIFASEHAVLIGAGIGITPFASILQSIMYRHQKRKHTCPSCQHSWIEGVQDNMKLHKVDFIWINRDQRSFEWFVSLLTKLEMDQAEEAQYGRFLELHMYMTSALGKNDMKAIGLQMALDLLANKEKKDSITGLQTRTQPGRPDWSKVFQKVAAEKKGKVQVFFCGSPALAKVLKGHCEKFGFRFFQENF

C=CC[C@]1(C(=O)NCCN2CCOCC2)N=C(c2ccc(OCCCO)cc2)O[C@H]1c1ccccc1N=[N+]=[N-]
composite z-score [1]: 0.038 | z-score [2]: -1.76 (inactive) | z-score [3]: 0.672 (inactive) | z-score [4]: 2.66 (inactive) | z-score [5]: -1.37 (inactive) | composite z-score [6]: 1.23 | composite z-score [7]: 0.126 | composite z-score (Torsin-1A (Homo sapiens) [8]): 0.17 | composite z-score (Torsin-1A (Homo sapiens) [9]): -0.0097 | composite z-score [10]: 0.255 | z-score [11]: 1.39 (inactive) | composite z-score [12]: 0.14 | z-score [13]: 30.7 (active) | z-score [14]: 28.6 (active) | z-score [15]: 2.5 (inactive) | z-score [16]: 5.98 (inactive) | z-score [17]: -0.106 | z-score [18]: -0.798 (inactive) | z-score [19]: 1.5 (inactive) | z-score [20]: 0.108

CN1C(=O)C2C=CC(C(O)C3=C[C@H]4C[C@@H](C3)C4(C)C)N(Nc3ccc([N+](=O)[O-])cc3[N+](=O)[O-])C2C1=O (stereo not given in full)
composite z-score [1]: 0.325 | z-score [2]: -0.119 (inactive) | z-score [3]: -0.184 (inactive) | z-score [4]: 0.443 (inactive) | z-score [5]: -0.946 (inactive) | composite z-score [6]: 1.56 | composite z-score [7]: 0.421 | composite z-score (Torsin-1A (Homo sapiens) [8]): 0.124 | composite z-score (Torsin-1A (Homo sapiens) [9]): 0.566 | composite z-score [10]: 0.0842 | z-score [11]: -0.794 (inactive) | composite z-score [12]: 0.271 | z-score [13]: 3.59 (inactive) | z-score [14]: 1.27 (inactive) | z-score [15]: 1.06 (inactive) | z-score [16]: 1.05 (inactive) | z-score [17]: -0.456 | z-score [18]: 0.0656 (inactive) | z-score [19]: -0.0391 (inactive) | z-score [20]: -1.2

Cc1cc(C)c(C(O)C2C=CC3C(=O)NC(=O)C3N2Nc2ccccn2)c(C)c1 (stereo not given)
composite z-score [1]: -0.265 | z-score [2]: 0.882 (inactive) | z-score [3]: -0.644 (inactive) | z-score [4]: -0.14 (inactive) | z-score [5]: -0.0376 (inactive) | composite z-score [6]: 0.545 | composite z-score [7]: 0.0599 | composite z-score (Torsin-1A (Homo sapiens) [8]): -0.145 | composite z-score (Torsin-1A (Homo sapiens) [9]): 0.736 | composite z-score [10]: -0.095 | z-score [11]: -1.14 (inactive) | composite z-score [12]: 0.469 | z-score [13]: 1.02 (inactive) | z-score [14]: 0.742 (inactive) | z-score [15]: -0.0209 (inactive) | z-score [16]: 1.07 (inactive) | z-score [17]: -1.25 | z-score [18]: -1.49 (inactive) | z-score [19]: -1.33 (inactive) | z-score [20]: -2.12

CO[C@H]1O[C@H](CO)[C@@H](OC(=O)Nc2cccc(F)c2)[C@H](OC(=O)Nc2ccccc2-c2ccccc2)[C@@H]1OC(=O)Nc1ccccc1-c1ccccc1
composite z-score [1]: 0.21 | z-score [2]: -5.49 (inactive) | z-score [3]: -0.579 (inactive) | z-score [4]: 0.306 (inactive) | z-score [5]: 0.0811 (inactive) | composite z-score [6]: 1.88 | composite z-score [7]: 0.212 | composite z-score (Torsin-1A (Homo sapiens) [8]): 0.838 | composite z-score (Torsin-1A (Homo sapiens) [9]): 0.886 | composite z-score [10]: 0.667 | z-score [11]: 0.538 (inactive) | composite z-score [12]: 0.257 | z-score [13]: 3.1 (inactive) | z-score [14]: 2.23 (inactive) | z-score [15]: 0.346 (inactive) | z-score [16]: 1.68 (inactive) | z-score [17]: 0.0437 | z-score [18]: -2.45 (inactive) | z-score [19]: -0.551 (inactive) | z-score [20]: -0.608

COC(=O)c1c(CC[C@@H](CO)NC(=O)Nc2ncn[nH]2)oc(C(=O)Cc2ccccc2)c1C(=O)OC
composite z-score [1]: -0.0403 | z-score [2]: 0.31 (inactive) | z-score [3]: 0.152 (inactive) | z-score [4]: -0.0106 (inactive) | z-score [5]: 0.352 (inactive) | composite z-score [6]: 1.36 | composite z-score [7]: 0.0342 | composite z-score (Torsin-1A (Homo sapiens) [8]): 1.49 | composite z-score (Torsin-1A (Homo sapiens) [9]): 0.837 | composite z-score [10]: 1.1 | z-score [11]: -0.862 (inactive) | composite z-score [12]: 0.0751 | z-score [13]: 0.658 (inactive) | z-score [14]: 0.22 (inactive) | z-score [15]: -0.641 (inactive) | z-score [16]: 0.0651 (inactive) | z-score [17]: 0.0642 | z-score [18]: -1.16 (inactive) | z-score [19]: -0.331 (inactive) | z-score [20]: -0.53
